The text below walks through data of PubChem BioAssay (EPA / NIEHS).

Records with an inconclusive call do not appear. Activity calls are given as the source filed them. Rule for the calls: active = hit-call score of the fitted dose curve at least 0.9, where 1 is the maximum; inconclusive = response in the unintended direction; inactive = score below 0.9.

human Thyroid hormone Receptor alpha (TRa), THRA (gene 7067), sequence (P10827 whole entry, looked up, the tested form may be a part): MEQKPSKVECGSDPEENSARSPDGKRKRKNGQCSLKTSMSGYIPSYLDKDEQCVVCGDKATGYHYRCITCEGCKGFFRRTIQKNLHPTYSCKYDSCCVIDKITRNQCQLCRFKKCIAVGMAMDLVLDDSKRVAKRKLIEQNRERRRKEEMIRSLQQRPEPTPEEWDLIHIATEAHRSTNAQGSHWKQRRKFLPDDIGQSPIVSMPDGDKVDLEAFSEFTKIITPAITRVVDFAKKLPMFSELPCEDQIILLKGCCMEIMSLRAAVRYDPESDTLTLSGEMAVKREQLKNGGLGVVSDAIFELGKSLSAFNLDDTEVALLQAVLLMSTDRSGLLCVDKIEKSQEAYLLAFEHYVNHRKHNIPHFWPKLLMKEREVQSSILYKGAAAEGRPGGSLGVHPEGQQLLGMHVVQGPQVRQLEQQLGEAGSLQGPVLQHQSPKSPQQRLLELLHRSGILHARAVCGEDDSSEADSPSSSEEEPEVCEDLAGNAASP
frog Thyroid hormone Receptor alpha (TRa), thra-a (gene 397942), sequence (P15204 whole entry, looked up): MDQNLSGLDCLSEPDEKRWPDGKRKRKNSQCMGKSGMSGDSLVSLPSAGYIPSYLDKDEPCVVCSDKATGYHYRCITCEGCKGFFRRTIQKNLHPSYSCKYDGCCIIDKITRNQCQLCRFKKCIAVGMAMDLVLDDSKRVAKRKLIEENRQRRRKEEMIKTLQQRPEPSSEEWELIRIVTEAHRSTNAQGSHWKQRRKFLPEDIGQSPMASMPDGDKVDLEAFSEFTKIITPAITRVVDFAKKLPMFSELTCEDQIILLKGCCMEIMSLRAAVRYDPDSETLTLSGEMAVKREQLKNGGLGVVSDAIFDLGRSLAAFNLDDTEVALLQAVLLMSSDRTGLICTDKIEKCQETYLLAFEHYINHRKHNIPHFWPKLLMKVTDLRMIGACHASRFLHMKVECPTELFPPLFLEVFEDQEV
zebrafish Thyroid Hormone Receptor alpha (TRa), thraa (gene 30670), sequence (Q98867 whole entry, looked up, the tested form may be a part): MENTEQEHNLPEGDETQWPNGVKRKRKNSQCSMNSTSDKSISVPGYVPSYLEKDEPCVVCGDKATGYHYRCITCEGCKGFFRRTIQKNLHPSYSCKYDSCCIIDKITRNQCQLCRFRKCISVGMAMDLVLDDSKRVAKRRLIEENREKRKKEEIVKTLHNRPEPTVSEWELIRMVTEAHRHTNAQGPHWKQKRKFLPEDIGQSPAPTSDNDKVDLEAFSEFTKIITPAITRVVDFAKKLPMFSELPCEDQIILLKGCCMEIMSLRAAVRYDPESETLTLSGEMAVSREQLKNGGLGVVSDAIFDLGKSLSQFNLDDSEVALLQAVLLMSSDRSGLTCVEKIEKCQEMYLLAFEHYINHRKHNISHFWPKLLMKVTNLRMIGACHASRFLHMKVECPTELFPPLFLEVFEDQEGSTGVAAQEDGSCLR

The target of one experiment is frog Thyroid hormone Receptor alpha (TRa), thra-a (gene 397942) (UniProt P15204). Briefly: ATG_frTRa_XSP1: Attagene TRANS-FACTORIAL Multi-Species (XSP1) HepG2 Assay for frog Thyroid hormone Receptor alpha (TRa) (AID 2283804). The method, then:
ATG_XSP1_multi-species_TRANS is a cell-based, multiplexed assay created by modifying the existing Attagene TRANS-FACTORIAL system to include a panel of nuclear receptors from some or all the following species: human (Homo sapiens), mouse (Mus musculus), frog (Xenopus laevis), zebrafish (Danio rerio), chicken (Gallus gallus), and turtle (Chrysemys picta). The ECOTOX-FACTORIAL format uses HepG2, a human liver cell line, with measurements taken at 24 hours after chemical dosing in a 24-well plate. Xsp1 included 3 nM 6-alpha-fluorotestosterone to partially stimulate the androgen receptor.ATG_frTRa_XSP1 is one of 29 assay components measured or calculated from the ATG_XSP1_multi-species_TRANS assay. It is designed to make measurements of mRNA induction, a form of inducible reporter, as detected with fluorescence intensity signals by Reverse transcription polymerase chain reaction (RT-PCR) and Capillary electrophoresis technology.The assay endpoint ATG_frTRa_XSP1 was analyzed in the positive analysis fitting direction relative to DMSO as the negative control and baseline of activity. Using a type of inducible reporter, measures of mRNA for gain-of-signal activity can be used to understand the reporter gene at the transcription factor-level as they relate to the gene TR. Furthermore, this assay endpoint can be referred to as a primary readout, because this assay has produced multiple assay endpoints where this one serves a reporter gene function. To generalize the intended target to other relatable targets, this assay endpoint is annotated to the nuclear receptor intended target family, where the subfamily is non-steroidal.
Human liver HepG2 cells are transiently transfected with multiple reporter transcription units (MRTUs) in 6-well plates using FuGene 6 reagent (Roche; 3 ml FuGene/1 mg DNA). The MRTU constructs are regulated by a cis-regulating element (promoter). […] A major difference between the CIS and TRANS system is that in CIS activities of endogenous TFs are measured, whereas the TRANS assay evaluates changes in activities of exogenous, chimeric NR-Gal4 proteins. […] At the end of 24 hour incubation, total RNA was isolated using TriZol reagent (Invitrogen). The isolated RNA is then reverse-transcribed using oligo(dT) primer and Mo-MLV reverse transcriptase (Invitrogen) with DNAse I (Ambion) treatment for 30 min. […] The fragments were purified using Qiaquick PCR columns (Qiagen), analyzed on an ABI 3130xL genetic analyzer (Applied Biosystems) with peak positions identified by using a set of X-rhodamine (ROX)-labeled MapMarker1000 molecular weight standards (BioVentures). […]
As to `C[C@]12CCC(=O)C=C1CC[C@@H]1[C@@H]2CC[C@]2(C)C(=O)CC[C@@H]12`, the outcome was inactive.

Consider `C[C@]12CCC(=O)C=C1CC[C@@H]1[C@@H]2CC[C@@]2(C)[C@H]1CC[C@]2(C)O`, for which the outcome was inactive.

In the case of `Oc1ccc(C(c2ccc(O)cc2)(C(F)(F)F)C(F)(F)F)cc1`, the compound was classed as inactive.

In a further experiment the target is human Thyroid hormone Receptor alpha (TRa), THRA (gene 7067) (UniProt P10827). Description: ATG_hTRa_XSP1: Attagene TRANS-FACTORIAL Multi-Species (XSP1) HepG2 Assay for human Thyroid hormone Receptor alpha (TRa) (AID 2283805). In a few lines:
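Reporter transcripts from the human TRa-Gal4 TRANS unit quantified by RT-PCR, fluorescent labeling and capillary electrophoresis after 24 hours of chemical exposure in transfected HepG2 cells; medium contains 3 nM 6-alpha-fluorotestosterone. Positive direction fit against DMSO.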
`C[C@]12CCC(=O)C=C1CC[C@@H]1[C@@H]2CC[C@]2(C)C(=O)CC[C@@H]12`: the result was inactive.

For `CC(C)(c1ccccc1)c1ccc(O)cc1`, the outcome was inactive.

Regarding `C[C@]12CCC(=O)C=C1CC[C@@H]1[C@@H]2CC[C@@]2(C)[C@H]1CC[C@]2(C)O`, the compound was called inactive.

Turning to `Clc1ccc(C(c2ccccc2Cl)C(Cl)(Cl)Cl)cc1` (stereo not given), the result was inactive.

For `Oc1ccc(C(c2ccc(O)cc2)(C(F)(F)F)C(F)(F)F)cc1`, the result was inactive.

A further experiment has as its system turtle Thyroid Hormone Receptor, alpha (TRa), gene 101949057. Briefly: ATG_trTRa_XSP1: Attagene TRANS-FACTORIAL Multi-Species (XSP1) HepG2 Assay for turtle Thyroid Hormone Receptor, alpha (TRa) (AID 2283806). In a few lines: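 After 24 h chemical exposure, reporter transcripts were measured by RT-PCR with fluorescent primer extension, HpaI digestion and capillary electrophoresis. Cells were transiently transfected HepG2 expressing exogenous NR-Gal4 chimeras; medium contained 3 nM 6-alpha-fluorotestosterone; fitted upward relative to DMSO.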
Consider `C[C@]12CCC(=O)C=C1CC[C@@H]1[C@@H]2CC[C@]2(C)C(=O)CC[C@@H]12`, for which the call was inactive.

Consider `CC(C)(c1ccccc1)c1ccc(O)cc1`, for which the outcome was inactive.

As for `C[C@]12CCC(=O)C=C1CC[C@@H]1[C@@H]2CC[C@@]2(C)[C@H]1CC[C@]2(C)O`, the compound was classed as inactive.

For `ClC(Cl)=C(c1ccc(Cl)cc1)c1ccc(Cl)cc1`, the compound was classed as inactive.

Take `Clc1ccc(C(c2ccccc2Cl)C(Cl)(Cl)Cl)cc1` (stereo not given): the compound was classed as inactive.

`Oc1ccc(C(c2ccc(O)cc2)(C(F)(F)F)C(F)(F)F)cc1`: the compound was called inactive.

In another experiment the target is zebrafish Thyroid Hormone Receptor alpha (TRa), thraa (gene 30670) (UniProt Q98867). Description: ATG_zfTRa_XSP1: Attagene TRANS-FACTORIAL Multi-Species (XSP1) HepG2 Assay for zebrafish Thyroid Hormone Receptor alpha (TRa) (AID 2283807). A digest of the protocol:
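Reporter transcripts driven by a chimeric zebrafish TRa–Gal4 protein were measured by RT-PCR with fluorescent labelling and capillary electrophoresis. These came from transiently transfected HepG2 cells after 24 h chemical exposure, with 3 nM 6-alpha-fluorotestosterone added; baseline was DMSO.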
`C[C@]12CCC(=O)C=C1CC[C@@H]1[C@@H]2CC[C@]2(C)C(=O)CC[C@@H]12`: the compound was classed as inactive.

With `CC(C)(c1ccccc1)c1ccc(O)cc1`, the compound was called inactive.

Turning to `C[C@]12CCC(=O)C=C1CC[C@@H]1[C@@H]2CC[C@@]2(C)[C@H]1CC[C@]2(C)O`, the compound was called inactive.

As to `ClC(Cl)=C(c1ccc(Cl)cc1)c1ccc(Cl)cc1`, the compound was called inactive.

In the case of `Clc1ccc(C(c2ccccc2Cl)C(Cl)(Cl)Cl)cc1` (stereo not given), the call was inactive.

As for `Oc1ccc(C(c2ccc(O)cc2)(C(F)(F)F)C(F)(F)F)cc1`, the compound was classed as inactive.
